Source: PubChem BioAssay AID903 (National Center for Advancing Translational Sciences (NCATS), 2007)
Out of some 55,000 compounds screened, about 340 (0.62%) were called active. Entries that show only a call come without a potency. Another 3% or so got no clear call; they are omitted. The sample holds actives, similar compounds and a random draw of the others, so the mix is not that of the screen. Calls come from the whole dose curve; as a rule, active = well fitted cell-killing curve with a large enough effect; inconclusive = small, poorly fitted or top-dose-only effect; inactive = no such curve, though single readings can be large or run the other way.

Assay: qHTS Screen for Compounds that Selectively Target Cancer Cells with p53 Mutations: Cytotoxicity of p53 Null Cells at the Permissive Temperature; note: nearly all actives have a fitted effect of over 55% in size
Settings: H1299-neo p53 null cells, ATP luminescence, 24 h, 32C; series mostly up to 46.1 µM
How it was run: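 Cells lacking p53 (H1299-neo) are plated at 600 per well and allowed to settle overnight at 37C. Test compounds (up to 46 uM) are added and held 24 hours at 32C, then ATP is quantified by luminescence.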
Potency is the fitted concentration of half-maximal effect.

| Structure (SMILES) | Potency |
| --- | --- |
| CCOc1cc(CNCc2ccccn2)ccc1OCC(=O)NC(C)(C)C | inactive |
| O=C(OCc1cc(=O)n2nc(C3CC3)sc2n1)c1ccccc1Cl | inactive |
| CCCC(=O)Nc1cccc(NC(=S)NC(=O)C(C)Oc2ccc(Cl)cc2Cl)c1 (stereo not given) | inactive |
| COc1ccc(C(=O)COC(=O)CCCC(=O)Nc2cc(C(F)(F)F)ccc2Cl)cc1 | inactive |
| CCc1cc2c(-c3ccccc3)cc(=O)oc2c2c1OCN(Cc1ccc(C)cc1)C2 | inactive |
| O=C(NC1CCCC1)C(c1ccccn1)N(C(=O)c1csnn1)C1CCCC1 (stereo not given) | inactive |
| Cc1nc2ccc(S(=O)(=O)N(CC(=O)Nc3ccc(F)cc3)Cc3ccccc3)cc2s1 | inactive |
| N#C/C(=C\c1ccccc1F)c1nc2ccccc2c(=O)[nH]1 | inactive |
| CC(C)C(OC(=O)c1cccs1)C(=O)NC1CCCCC1 (stereo not given) | inactive |
| CC(=O)c1cccc(NC(=O)CSc2nc3c(c(=O)[nH]2)CCC3)c1 | inactive |
| CCNC(=S)N1CCC(c2nc3cc(C)c(C)cc3[nH]2)CC1 | inactive |
| COC(=O)c1cc2occc2n1Cc1nc(-c2ccc(C)cc2)oc1C | inactive |
| Cc1ccc(CCNC(=O)C2CCN(c3nnc(-n4cccc4CNc4ccc(C)cc4)s3)CC2)cc1 | inactive |
| CCOC(=O)c1cccc(NS(=O)(=O)c2cn(C)c(C)n2)c1 | inactive |
| COc1ccccc1N1CCN(C(=O)C2CCN(S(=O)(=O)c3c(C)noc3/C=C/c3ccc(C)cc3)CC2)CC1 | inactive |
| O=S(=O)(c1ccc(Br)cc1)c1nnn2c1nc(N1CCOCC1)c1sccc12 | inactive |
| Cc1csc2nc(COc3ccc(NC(=O)COc4ccccc4)cc3)cc(=O)n12 | inactive |
| Cc1ccc(CSCC(N)C(=O)O)cc1 (stereo not given) | inactive |
| CCOc1ccc(NC(=O)CN2CCN(CC(=O)Nc3ccc(OC)cc3)CC2)cc1 | inactive |
| CCC1(C)CC(=O)c2c(ccc3oc(C(=O)Nc4ccc(C(C)=O)cc4)c(C)c23)O1 (stereo not given) | inactive |
| Cc1nnc(N2CCC(C(=O)Nc3ccc(F)cc3)CC2)c2nn(-c3ccc(Cl)cc3)c(C)c12 | inactive |
| CCOC(=O)c1c(C)[nH]c(C)c1S(=O)(=O)N1CCC(C(=O)Nc2ccc(C)c(Cl)c2)CC1 | inactive |

| Structure (SMILES) | Potency |
| --- | --- |
| COC(=O)c1ccc(NC(=O)c2cnn(-c3ccc(Cl)cc3)c2C2CCN(C(=O)OC(C)(C)C)CC2)cc1 | inactive |
| COc1ccc(CCNC(=O)CN2C(=O)COc3ccc(S(=O)(=O)N4CCCC4)cc32)cc1OC | inactive |
| CN(CC(=O)Nc1cccc(C(F)(F)F)c1)S(=O)(=O)c1cccs1 | inactive |
| Cc1cccc(NC(=O)Cn2cc(S(=O)(=O)Cc3ccccc3Cl)c3ccccc32)c1 | inactive |
| COc1cccc(C(c2c(O)cc(C)n(Cc3ccco3)c2=O)N2CCN(c3ccccc3)CC2)c1 (stereo not given) | inactive |
| COc1ccc(C(=O)Nc2onc3c2CCCC3)cc1 | 7.94 µM (active) |
| Cc1ccc(CNC(=O)CCNS(=O)(=O)c2ccc3c(c2)oc(=O)n3C)cc1 | inactive |
| Cc1ccc(NC(=S)N2CCN(c3ncccn3)CC2)cc1C | inactive |
| CCCCn1c(=O)c2oc3ccccc3c2n(CC(=O)Nc2ccccc2OC)c1=O | inactive |
| CCn1c(SCC(=O)Nc2ccc(C)cc2)nc2nc3c(cc2c1=O)CCCC3 | inactive |
| Cc1ccc2[nH]c3c(=O)n(CC(=O)NC(C)C)ncc3c2c1 | inactive |
| O=C(CC1N=C2c3ccccc3N=C(SCc3ccc(F)cc3)N2C1=O)NCc1cccs1 (stereo not given) | inactive |
| O=C(CSc1nccn1Cc1ccc(Cl)cc1)NCc1ccccc1 | inactive |
| COc1ccc(-n2ccnc(NCCc3ccc(Cl)cc3)c2=O)cc1OC | inactive |
| COC(=O)/C(NC(C)=O)=C(\C)c1ccc(Cl)cc1 | inactive |
| O=C(NCc1ccccc1Cl)C1=Cc2cc(Br)ccc2OC1 | inactive |
| Cc1ccc2[nH]cc(CCCN3C(=O)c4ccccc4C3=O)c2c1 | inactive |
| Cc1ccccc1-n1c(C)cc(/C=C2\NC(=O)NC2=O)c1C | 11.2 µM (active) |
| Cn1c(=NC(=O)c2ccc3c(c2)OCCO3)sc2cc(S(C)(=O)=O)ccc21 | inactive |
| Cc1nn(-c2nc(-c3ccccc3)cc(C(F)(F)F)n2)c(C)c1Cl | inactive |
| Cn1c(=O)c2c(nc(Oc3ccc(C#N)cc3)n2Cc2ccc(Cl)cc2Cl)n(C)c1=O | inactive |
| COc1cc(C(=O)N2CCN(C(=O)COc3cccc(C)c3)CC2)cc(OC)c1OC | inactive |

| Structure (SMILES) | Potency |
| --- | --- |
| Cc1cc2c(cc3c(SCc4nc(-c5ccccc5)oc4C)nnc(C)n32)o1 | inactive |
| COC(=O)c1ccc(NC(=O)CSc2nncc3ccc(OC)c(OC)c23)cc1 | inactive |
| CCCCCn1c(CCNC(=O)c2ccc(F)cc2)nc2ccccc21 | inactive |
| CC(C)Cn1c(C2CC(=O)N(c3ccccc3Cl)C2)nc2ccccc21 (stereo not given) | inactive |
| CCC(=O)Nc1ccc(C)cc1-c1nc2ccccc2n(Cc2ccccc2)c1=O | inactive |
| Cc1ccccc1CSCCNC(=O)c1ccc(Cl)c(S(=O)(=O)N2CCOCC2)c1 | inactive |
| CC(=O)Nc1cc(C(=O)NCc2ccc(F)cc2)ccc1Sc1ccc(F)cc1 | inactive |
| CCOc1ccc(CNC(=O)CCc2c(C)nn(-c3ccc(N4CCCCC4)nn3)c2C)cc1 | inactive |
| Cc1cccc(-c2nnc(SCC(=O)N3CCCc4ccccc43)o2)c1 | inactive |
| C/C(CC(=O)Nc1ccc(Cl)cc1)=N\NC(=O)C(=O)NCCO | inactive |
| O=C(NC1CC(=O)N(c2ccc(Cl)cc2)C1)C1CCCC1 (stereo not given) | inactive |
| CCOc1ccc(NC(=O)c2cnn(-c3ccccc3)c2-n2cccc2)cc1 | inactive |
| CCc1nc2ccc(C(=O)N3CCN(c4cc(Cl)ccc4C)CC3)cc2nc1CC | inactive |
| Brc1ccc(-c2csc(N/N=C/c3ccc4c(c3)OCO4)n2)cc1 | inactive |
| O=C(CSc1nc2nccnc2c(=O)n1CCc1c[nH]c2ccccc12)Nc1ccccc1F | inactive |
| CCCC(=O)Nc1ccc2oc(-c3ccc(O)c(Br)c3)nc2c1 | inactive |
| Cc1ccc2nc(/C(C#N)=C/c3ccccc3F)[nH]c2c1 | inactive |
| O=C(CCC(=O)N1CC2CCCN2c2ccccc21)NCc1ccccc1Cl (stereo not given) | inactive |
| CCOc1ccccc1NC(=O)C1CCCN(S(=O)(=O)c2cn(C)cn2)C1 (stereo not given) | inactive |
| CC(C)NC(=S)N1CCN(S(C)(=O)=O)CC1 | inactive |
| COc1ccc(NC(=O)Nc2cccc(-c3noc(C)n3)c2)cc1 | inactive |
